Compounds without any hit were thinned out: in the full panel of roughly 83,000, 20% have a hit.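 Plates (96-well) were seeded with cells, treated with compound at one concentration, and incubated for 48 hours before percent growth was determined.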 The source made the active and inactive calls. The calls were made as follows: active = growth percent below 10; inactive = the rest.
Assays:
Assay in all cases: NCI-60 one-dose screen, 48 h (100 = growth as untreated, 0 = no growth, -100 = all killed)
Settings in all cases: 10 µM unless noted
DU-145 prostate = tested on: DU-145 prostate
K-562 leukemia = tested on: K-562 leukemia
MALME-3M melanoma = tested on: MALME-3M melanoma
MDA-MB-231 breast = tested on: MDA-MB-231 breast
RXF 393 renal = tested on: RXF 393 renal
SF-268 CNS = tested on: SF-268 CNS
SF-295 CNS = tested on: SF-295 CNS
SF-539 CNS = tested on: SF-539 CNS
UACC-257 melanoma = tested on: UACC-257 melanoma
M14 melanoma = tested on: M14 melanoma
HCT-15 colon = tested on: HCT-15 colon
HT29 colon = tested on: HT29 colon
SNB-75 CNS = tested on: SNB-75 CNS
SNB-19 CNS = tested on: SNB-19 CNS
U251 CNS = tested on: U251 CNS
PC-3 prostate = tested on: PC-3 prostate
SK-MEL-5 melanoma = tested on: SK-MEL-5 melanoma
UACC-62 melanoma = tested on: UACC-62 melanoma
LOX IMVI melanoma = tested on: LOX IMVI melanoma
SK-MEL-28 melanoma = tested on: SK-MEL-28 melanoma

Measured: growth

Clc1ccc(I)c2ccccc12
inactive: DU-145 prostate 111% | K-562 leukemia 102% | MALME-3M melanoma 97.6% | MDA-MB-231 breast 110% | RXF 393 renal 113% | SF-268 CNS 101% | SF-295 CNS 102% | SF-539 CNS 105% | UACC-257 melanoma 101% | M14 melanoma 101% | HCT-15 colon 96.4% | HT29 colon 111% | SNB-75 CNS 96.5% | SNB-19 CNS 110% | U251 CNS 96.3% | PC-3 prostate 102% | SK-MEL-5 melanoma 109% | UACC-62 melanoma 111% | LOX IMVI melanoma 59.4% | SK-MEL-28 melanoma 114%

Cc1ccccc1-n1c(C)nc2cc(NC(=O)c3ccc(Cl)cc3)ccc2c1=O
inactive: DU-145 prostate 87.6% | K-562 leukemia 55.8% | MALME-3M melanoma 53.5% | MDA-MB-231 breast 58.4% | RXF 393 renal 77.7% | SF-268 CNS 77.8% | SF-295 CNS 59.7% | SF-539 CNS 58.2% | UACC-257 melanoma 59.7% | M14 melanoma 68.7% | HCT-15 colon 63.7% | HT29 colon 62.9% | SNB-75 CNS 103% | SNB-19 CNS 75.9% | U251 CNS 77.6% | PC-3 prostate 61.2% | UACC-62 melanoma 42.2% | LOX IMVI melanoma 69.4% | SK-MEL-28 melanoma 79.5%
active: SK-MEL-5 melanoma 0.858%

O=C(/C=C1\C(=O)N(Cc2ccc([N+](=O)[O-])cc2)c2ccccc21)c1ccc(OCCN2CCCC2)cc1
active: K-562 leukemia 1.78%
inactive: DU-145 prostate 42.9% | MALME-3M melanoma 46.8% | MDA-MB-231 breast 66.5% | RXF 393 renal 56.7% | SF-268 CNS 76.9% | SF-295 CNS 95.6% | SF-539 CNS 67.6% | UACC-257 melanoma 88.4% | M14 melanoma 70.2% | HCT-15 colon 15.4% | HT29 colon 17.4% | SNB-75 CNS 65.3% | SNB-19 CNS 95.1% | U251 CNS 84.7% | PC-3 prostate 77% | SK-MEL-5 melanoma 88.5% | UACC-62 melanoma 85.8% | LOX IMVI melanoma 16.7% | SK-MEL-28 melanoma 104%

CC(O)CN(CC(C)O)N(CC(C)O)CC(C)O (stereo not given)
inactive: DU-145 prostate 111% | K-562 leukemia 108% | MALME-3M melanoma 108% | MDA-MB-231 breast 105% | RXF 393 renal 105% | SF-268 CNS 110% | SF-295 CNS 101% | SF-539 CNS 105% | UACC-257 melanoma 90.5% | M14 melanoma 100% | HCT-15 colon 93.6% | HT29 colon 99.3% | SNB-75 CNS 93.1% | SNB-19 CNS 99.1% | U251 CNS 90.9% | PC-3 prostate 99.4% | SK-MEL-5 melanoma 105% | UACC-62 melanoma 102% | LOX IMVI melanoma 93.7% | SK-MEL-28 melanoma 107%

CCN(CC)CCCNc1c2ccc(Cl)cc2nc2ccc(OC)cc12
inactive: UACC-257 melanoma 33.4% | SNB-19 CNS 10.2% | UACC-62 melanoma 50.3%
active: DU-145 prostate 5.08% | K-562 leukemia -21.9% | MALME-3M melanoma -59.7% | MDA-MB-231 breast -39.5% | RXF 393 renal -57.9% | SF-268 CNS -10.1% | SF-295 CNS -21.7% | SF-539 CNS -65.7% | M14 melanoma -79% | HCT-15 colon 1.74% | HT29 colon -15.4% | SNB-75 CNS -44.9% | U251 CNS -14.9% | PC-3 prostate -34.6% | SK-MEL-5 melanoma -96.3% | LOX IMVI melanoma -43.1% | SK-MEL-28 melanoma -72.3%

CC1=NN(c2cccc(Cl)c2)C(=O)/C1=C\c1cn(-c2nc(N3CCOCC3)nc(N3CCOCC3)n2)c2ccccc12
inactive: DU-145 prostate 106% | K-562 leukemia 114% | MALME-3M melanoma 104% | MDA-MB-231 breast 112% | RXF 393 renal 115% | SF-268 CNS 95.4% | SF-295 CNS 105% | SF-539 CNS 109% | UACC-257 melanoma 106% | M14 melanoma 103% | HCT-15 colon 107% | HT29 colon 95.4% | SNB-75 CNS 86.4% | SNB-19 CNS 103% | U251 CNS 110% | PC-3 prostate 93% | SK-MEL-5 melanoma 101% | UACC-62 melanoma 103% | LOX IMVI melanoma 95.7% | SK-MEL-28 melanoma 116%

Oc1ccccc1\C=N/N=C/C=C/c1ccccc1
inactive: DU-145 prostate 105% | K-562 leukemia 82.9% | MALME-3M melanoma 102% | MDA-MB-231 breast 67.1% | RXF 393 renal 117% | SF-268 CNS 88.9% | SF-295 CNS 98.4% | SF-539 CNS 104% | UACC-257 melanoma 107% | M14 melanoma 95.8% | HCT-15 colon 103% | HT29 colon 92.3% | SNB-75 CNS 88.4% | SNB-19 CNS 93.9% | U251 CNS 99.5% | PC-3 prostate 89.7% | SK-MEL-5 melanoma 97.4% | UACC-62 melanoma 93.2% | LOX IMVI melanoma 91.1% | SK-MEL-28 melanoma 111%

Nc1ccc(S(=O)(=O)Nc2cc(F)cc(F)c2)cc1
inactive: DU-145 prostate 94.5% | K-562 leukemia 71.9% | MALME-3M melanoma 131% | MDA-MB-231 breast 90.9% | RXF 393 renal 20.1% | SF-268 CNS 130% | SF-295 CNS 103% | SF-539 CNS 85.6% | UACC-257 melanoma 95.5% | M14 melanoma 91.1% | HCT-15 colon 105% | HT29 colon 102% | SNB-75 CNS 92.8% | SNB-19 CNS 104% | U251 CNS 98.1% | PC-3 prostate 109% | SK-MEL-5 melanoma 106% | UACC-62 melanoma 88.3% | LOX IMVI melanoma 91.5% | SK-MEL-28 melanoma 120%

[N-]=[N+]=Nc1ncc(-c2ccc(C(F)(F)F)cc2)c(NC2CCCCCC2)n1
inactive: DU-145 prostate 37.1% [100 µM] | MALME-3M melanoma 62.3% [100 µM] | MDA-MB-231 breast 42.3% [100 µM] | RXF 393 renal 43.5% [100 µM] | SF-268 CNS 38% [100 µM] | SF-539 CNS 66.2% [100 µM] | UACC-257 melanoma 27.6% [100 µM] | M14 melanoma 34.7% [100 µM] | HCT-15 colon 25.9% [100 µM] | HT29 colon 31.4% [100 µM] | SNB-75 CNS 49.6% [100 µM] | SNB-19 CNS 40.9% [100 µM] | U251 CNS 30.3% [100 µM] | SK-MEL-5 melanoma 26.5% [100 µM] | UACC-62 melanoma 25.5% [100 µM] | LOX IMVI melanoma 39.9% [100 µM] | SK-MEL-28 melanoma 68.2% [100 µM]
active: K-562 leukemia 8.78% [100 µM] | SF-295 CNS -19.7% [100 µM] | PC-3 prostate -8.57% [100 µM]

C/C=C/C/C=C/[C@H](C)C[C@H](O)[C@@H]1C[C@@H]2O[C@H]2/C=C/[C@@H]2OC(C)(C)O[C@H]2/C=C/C[C@H](C)CC(=O)O1
inactive: DU-145 prostate 36.1% | K-562 leukemia 30.1% | MALME-3M melanoma 87.6% | MDA-MB-231 breast 61.6% | RXF 393 renal 81.1% | SF-268 CNS 46.9% | SF-295 CNS 28.8% | SF-539 CNS 71% | UACC-257 melanoma 69.9% | M14 melanoma 36.8% | HCT-15 colon 19.7% | HT29 colon 28.1% | SNB-75 CNS 36.3% | SNB-19 CNS 62.2% | U251 CNS 30% | PC-3 prostate 57.8% | SK-MEL-5 melanoma 31% | LOX IMVI melanoma 44.3% | SK-MEL-28 melanoma 59.3%
active: UACC-62 melanoma 8.91%

CCCCCCNC(=O)Oc1ccc(/C(=C(/C)Cc2ccc(OC)cc2)c2ccc(OCCN3CCCCC3)cc2)cc1
inactive: DU-145 prostate 98.9% | K-562 leukemia 36.8% | MALME-3M melanoma 101% | MDA-MB-231 breast 84.5% | RXF 393 renal 84.4% | SF-268 CNS 81.9% | SF-295 CNS 105% | SF-539 CNS 91.8% | UACC-257 melanoma 88.9% | M14 melanoma 84.6% | HCT-15 colon 31.6% | HT29 colon 19.5% | SNB-75 CNS 66.7% | SNB-19 CNS 86.3% | U251 CNS 63.1% | PC-3 prostate 76.4% | SK-MEL-5 melanoma 80.4% | UACC-62 melanoma 88.4% | LOX IMVI melanoma 82.9% | SK-MEL-28 melanoma 96.8%

C=CCC(CCC(CC=C)C(=O)OCC)C(=O)OCC (stereo not given)
inactive: DU-145 prostate 110% | K-562 leukemia 108% | MALME-3M melanoma 96.2% | MDA-MB-231 breast 107% | RXF 393 renal 108% | SF-268 CNS 105% | SF-295 CNS 91.9% | SF-539 CNS 105% | UACC-257 melanoma 113% | M14 melanoma 102% | HCT-15 colon 105% | HT29 colon 102% | SNB-75 CNS 77.8% | SNB-19 CNS 96.2% | U251 CNS 102% | PC-3 prostate 97.9% | SK-MEL-5 melanoma 108% | UACC-62 melanoma 101% | LOX IMVI melanoma 92.1% | SK-MEL-28 melanoma 91.1%

CCOc1ccc(/C=N/NC(=O)c2cccc3ccccc23)cc1OCC
inactive: DU-145 prostate 106% | K-562 leukemia 80.7% | MALME-3M melanoma 114% | MDA-MB-231 breast 96% | RXF 393 renal 109% | SF-268 CNS 108% | SF-295 CNS 89.1% | SF-539 CNS 105% | UACC-257 melanoma 109% | M14 melanoma 123% | HCT-15 colon 97.2% | HT29 colon 103% | SNB-75 CNS 106% | SNB-19 CNS 110% | U251 CNS 100% | PC-3 prostate 90.1% | SK-MEL-5 melanoma 92.1% | UACC-62 melanoma 93.4% | LOX IMVI melanoma 92.7% | SK-MEL-28 melanoma 103%

COc1cc(N2C(=O)C=CC2=O)ccc1N1C(=O)C=CC1=O
inactive: DU-145 prostate 114% | K-562 leukemia 64.5% | MALME-3M melanoma 97.3% | MDA-MB-231 breast 116% | RXF 393 renal 110% | SF-268 CNS 105% | SF-295 CNS 99.9% | SF-539 CNS 101% | UACC-257 melanoma 104% | M14 melanoma 103% | HCT-15 colon 109% | HT29 colon 102% | SNB-75 CNS 90.2% | SNB-19 CNS 107% | U251 CNS 97.5% | PC-3 prostate 94.8% | SK-MEL-5 melanoma 104% | UACC-62 melanoma 106% | LOX IMVI melanoma 99.1% | SK-MEL-28 melanoma 103%

COc1cc2oc(-c3ccc(NC(=O)c4ccccc4)cc3)cc(=O)c2c(OC)c1OC
inactive: DU-145 prostate 82.3% | K-562 leukemia 102% | MALME-3M melanoma 74.8% | MDA-MB-231 breast 74.9% | RXF 393 renal 90.2% | SF-268 CNS 77.5% | SF-295 CNS 77.4% | SF-539 CNS 81.6% | UACC-257 melanoma 97.3% | M14 melanoma 92.8% | HCT-15 colon 79.2% | HT29 colon 84.3% | SNB-75 CNS 81% | SNB-19 CNS 75% | U251 CNS 90.5% | PC-3 prostate 71.7% | SK-MEL-5 melanoma 85.7% | UACC-62 melanoma 85.4% | LOX IMVI melanoma 92.5% | SK-MEL-28 melanoma 93.3%
